A number with no mark means an inactive call. Results filed as inconclusive are left out. Active and inactive are the calls of the source. Calls come from the whole dose curve; as a rule, active = well fitted curve in the direction sought with a large enough effect in the repeat runs; inconclusive = weak or mixed curves; inactive = no such curve, though single readings can be large; an effect the other way counts as inactive or inconclusive.

The nature of experiment [1]: Caspase-3/7 induction in CHO-K1 cells by small molecules, qHTS assay (AID 1346980). Note: nearly all actives have a fitted effect of over 15% in size. Note: potency is the fitted concentration of half-maximal effect. Particulars: CHO-K1 caspase-3/7 induction, Caspase-Glo luminescence, 17 h; series mostly up to 92.4 µM. Put shortly:
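Wild-type cells were seeded at 1,500 per well and settled 5 hr at 37 C, 5% CO2, then exposed to DMSO-dissolved compounds for 17 hr. Caspase-Glo 3/7 reagent was added, and luminescence was read after 30min at room temperature.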

The nature of experiment [2]: Caspase-3/7 induction in HepG2 cells by small molecules, qHTS cell viability counter screen (AID 1346981). Note: nearly all actives have a fitted effect of over 30% in size. Particulars: CellTiter-Fluor fluorescence, 17 h; series mostly up to 92.4 µM. Put shortly:
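CellTiter-Fluor fluorescence measured viability in the same wells used for Caspase-Glo 3/7. HepG2 (wild type) at 2,000 cells/well were pre-incubated 5 hr, dosed, and given reagent at 16 hr, with 1 hr further at 37C.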
A general note: In qHTS, concentration-response curves come from the screen itself.

Experiment [3] addresses Nuclear receptor subfamily 1 group I member 2 (Homo sapiens) (UniProt O75469). Description: Human pregnane X receptor (PXR) small molecule agonists, qHTS assay (AID 1346982). Note: nearly all actives have a fitted effect of over 35% in size. Note: potency is the fitted concentration of half-maximal effect. The conditions noted are these: PXR-Luc HepG2, CYP3A4 luciferase reporter, 24 h; series mostly up to 92.4 µM. In outline:
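Agonist mode: luminescence from ONE-Glo after 24 h compound exposure at 37C in HepG2 cells carrying hPXR-responsive CYP3A4 luciferase, plated in charcoal-stripped serum medium 5 h beforehand.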

In experiment [4] the target is Cytochrome P450 2D6 (Homo sapiens) (UniProt P10635). Description: Cytochrome P450 Family 2 Subfamily D Member 6 (CYP2D6) small molecule antagonists: luciferase reporter qHTS assay (AID 1671196). Note: nearly all actives have a fitted effect of over 50% in size. The conditions noted are these: P450-Glo CYP2D6 enzyme assay, luciferin luminescence, 1 h; series mostly up to 115 µM. In outline:
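CYP2D6 activity was followed as luminescence from its luciferin product after a 1 h NADPH-driven reaction at room temperature. Enzyme-substrate mix and compound were pre-incubated for 10 min, and the signal was read 20 min after adding detection reagent.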
(In general: Reporter assays use an easily measured gene product as a stand-in for the process of interest.)

The target in experiment [5] is Cytochrome P450 2C19 (Homo sapiens) (UniProt P33261). Put plainly: Cytochrome P450 Family 2 Subfamily C Member 19 (CYP2C19) small molecule antagonists: luciferase reporter qHTS assay (AID 1671197). Note: nearly all actives have a fitted effect of over 65% in size. Note: potency is the fitted concentration of half-maximal effect. The conditions noted are these: P450-Glo CYP2C19 enzyme, luciferin luminescence, 1 h; series mostly up to 115 µM. In outline: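 P450-Glo CYP2C19 screening system; proluciferin substrate; DMSO compound stocks; 10 min RT preincubation; NADPH regeneration, 1 h at 37C; luciferin detection reagent, 20 min RT; luminescence as RLU.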
Cytochrome P450 2C19 (Homo sapiens), sequence (P33261 whole entry, looked up): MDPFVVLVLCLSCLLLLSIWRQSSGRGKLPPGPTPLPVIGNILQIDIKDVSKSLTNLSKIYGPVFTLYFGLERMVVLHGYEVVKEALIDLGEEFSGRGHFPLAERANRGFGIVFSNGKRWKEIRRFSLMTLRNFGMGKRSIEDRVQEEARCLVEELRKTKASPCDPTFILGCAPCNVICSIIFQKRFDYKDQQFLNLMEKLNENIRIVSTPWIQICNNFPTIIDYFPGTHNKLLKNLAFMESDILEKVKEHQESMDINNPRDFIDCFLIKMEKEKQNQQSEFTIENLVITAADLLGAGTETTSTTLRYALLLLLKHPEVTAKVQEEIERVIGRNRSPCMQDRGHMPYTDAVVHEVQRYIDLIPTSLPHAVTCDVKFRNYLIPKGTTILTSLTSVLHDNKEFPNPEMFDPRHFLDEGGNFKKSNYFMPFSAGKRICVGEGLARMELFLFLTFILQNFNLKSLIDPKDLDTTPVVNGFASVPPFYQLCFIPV

For experiment [6], the target named is Cytochrome P450 2C9 (Homo sapiens) (UniProt P11712). Description: Cytochrome P450 Family 2 Subfamily C Member 9 (CYP2C9) small molecule antagonists: luciferase reporter qHTS assay (AID 1671198). Note: nearly all actives have a fitted effect of over 50% in size. Note: potency is the fitted concentration of half-maximal effect. The conditions noted are these: P450-Glo CYP2C9 enzyme assay, luciferin luminescence; series mostly up to 115 µM. Put shortly: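 CYP2C9 activity was measured with a P450-Glo proluciferin substrate. Enzyme–substrate mix was held with compound for 10 min at room temperature, then NADPH regeneration solution was added for 1 h at 37C. Luciferin product was read as luminescence.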
Cytochrome P450 2C9 (Homo sapiens), sequence (P11712 whole entry, looked up): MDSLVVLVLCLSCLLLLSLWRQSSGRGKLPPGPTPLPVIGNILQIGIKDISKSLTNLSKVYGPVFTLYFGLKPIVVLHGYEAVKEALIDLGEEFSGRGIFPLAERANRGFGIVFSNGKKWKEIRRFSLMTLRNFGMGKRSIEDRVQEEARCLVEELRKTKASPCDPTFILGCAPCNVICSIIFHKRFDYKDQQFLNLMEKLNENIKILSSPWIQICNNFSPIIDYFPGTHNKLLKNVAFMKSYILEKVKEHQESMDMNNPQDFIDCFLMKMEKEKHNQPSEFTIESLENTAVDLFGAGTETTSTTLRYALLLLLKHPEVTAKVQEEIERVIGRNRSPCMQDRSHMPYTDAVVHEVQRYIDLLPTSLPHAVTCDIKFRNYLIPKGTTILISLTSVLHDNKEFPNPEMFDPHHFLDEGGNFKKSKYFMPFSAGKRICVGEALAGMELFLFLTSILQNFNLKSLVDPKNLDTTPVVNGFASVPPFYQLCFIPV

For experiment [7], the target named is Voltage-gated inwardly rectifying potassium channel KCNH2 (Homo sapiens) (UniProt Q12809). Put plainly: Human Ether-a-go-go-Related Gene (hERG) channel small molecule antagonists: fluorescence cell-based qHTS assay (AID 1671200).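 Note: hERG-expressing U2OS cells given a thallium stimulus after FluxOR II dye loading; nearly all actives have a fitted effect of over 50% in size.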 The conditions noted are these: hERG-U2OS cells, FluxOR thallium flux fluorescence; series mostly up to 76.8 µM. Put shortly: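 Quantitative HTS in hERG-U2OS cells: thallium entry through the channel reports activity, read as continuous 480/540 nm fluorescence over 2 min after stimulus addition.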
Voltage-gated inwardly rectifying potassium channel KCNH2 (Homo sapiens), sequence (Q12809 whole entry, looked up): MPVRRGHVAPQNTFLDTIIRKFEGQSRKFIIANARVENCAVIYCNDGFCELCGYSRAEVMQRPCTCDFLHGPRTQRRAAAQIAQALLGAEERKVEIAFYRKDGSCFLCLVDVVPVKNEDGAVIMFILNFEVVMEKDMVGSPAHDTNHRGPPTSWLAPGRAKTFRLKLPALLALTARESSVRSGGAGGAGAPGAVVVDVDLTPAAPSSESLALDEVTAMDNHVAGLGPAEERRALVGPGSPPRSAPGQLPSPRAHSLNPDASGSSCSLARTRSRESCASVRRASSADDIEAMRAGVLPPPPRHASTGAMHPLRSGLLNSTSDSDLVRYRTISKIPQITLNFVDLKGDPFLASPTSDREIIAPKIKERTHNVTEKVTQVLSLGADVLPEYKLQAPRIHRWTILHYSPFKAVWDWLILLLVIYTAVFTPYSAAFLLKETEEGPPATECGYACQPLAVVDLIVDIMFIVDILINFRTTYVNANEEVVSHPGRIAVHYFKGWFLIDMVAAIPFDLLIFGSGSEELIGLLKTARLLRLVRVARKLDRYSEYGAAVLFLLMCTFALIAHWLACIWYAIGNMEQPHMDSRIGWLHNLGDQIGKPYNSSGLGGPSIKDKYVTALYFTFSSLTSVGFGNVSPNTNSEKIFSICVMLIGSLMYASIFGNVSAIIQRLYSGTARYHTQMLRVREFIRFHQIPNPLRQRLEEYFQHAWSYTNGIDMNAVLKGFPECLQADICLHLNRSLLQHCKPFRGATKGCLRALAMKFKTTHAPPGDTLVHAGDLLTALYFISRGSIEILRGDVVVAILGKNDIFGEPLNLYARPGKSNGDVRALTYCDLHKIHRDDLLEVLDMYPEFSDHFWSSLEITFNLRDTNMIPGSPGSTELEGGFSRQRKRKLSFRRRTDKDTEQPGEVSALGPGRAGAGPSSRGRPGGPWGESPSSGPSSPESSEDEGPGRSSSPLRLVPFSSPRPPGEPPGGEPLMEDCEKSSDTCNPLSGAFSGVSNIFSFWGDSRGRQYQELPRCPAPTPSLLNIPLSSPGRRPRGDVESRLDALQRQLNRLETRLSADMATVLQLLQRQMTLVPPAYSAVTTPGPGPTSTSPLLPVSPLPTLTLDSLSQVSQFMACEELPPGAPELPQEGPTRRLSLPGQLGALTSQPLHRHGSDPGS

Experiment [8] concerns the target Cytochrome P450 3A4 (Homo sapiens) (UniProt P08684). Put plainly: Cytochrome P450 Family 3 Subfamily A Member 4 (CYP3A4) small molecule antagonists: luciferase reporter qHTS assay (AID 1671201). Note: nearly all actives have a fitted effect of over 50% in size. Note: potency is the fitted concentration of half-maximal effect. Particulars: P450-Glo CYP3A4 enzyme, luciferin luminescence, 1 h; series mostly up to 115 µM. In outline:
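Inhibition of CYP3A4 is measured as loss of light: the enzyme converts a proluciferin substrate to luciferin, detected luminescently. Reaction ran 1 h at room temperature with NADPH regeneration after a 10 min compound preincubation.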

For experiment [9], the target named is Nuclear receptor subfamily 1 group I member 2 (Homo sapiens) (UniProt O75469). Put plainly: CYP3A4 induction through human pregnane X receptor (PXR) by small molecules, qHTS assay (AID 1346984). Note: nearly all actives have a fitted effect of over 40% in size. Note: potency is the fitted concentration of half-maximal effect. The conditions noted are these: DPX-2 HepG2 PXR, CYP3A4-luciferin luminescence, 24 h; series mostly up to 46.1 µM. In outline: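 Read-out is luminescence after One-Glo addition, following a 3 hr, 37C incubation with Luciferin-IPA CYP3A4 substrate (3uM final). Before that, compounds were on DPX-2 cells (HepG2 co-transfected with PXR element plus CYP3A4-promoter luciferase) for 24 hr at 37C.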
Nuclear receptor subfamily 1 group I member 2 (Homo sapiens), sequence (O75469 whole entry, looked up): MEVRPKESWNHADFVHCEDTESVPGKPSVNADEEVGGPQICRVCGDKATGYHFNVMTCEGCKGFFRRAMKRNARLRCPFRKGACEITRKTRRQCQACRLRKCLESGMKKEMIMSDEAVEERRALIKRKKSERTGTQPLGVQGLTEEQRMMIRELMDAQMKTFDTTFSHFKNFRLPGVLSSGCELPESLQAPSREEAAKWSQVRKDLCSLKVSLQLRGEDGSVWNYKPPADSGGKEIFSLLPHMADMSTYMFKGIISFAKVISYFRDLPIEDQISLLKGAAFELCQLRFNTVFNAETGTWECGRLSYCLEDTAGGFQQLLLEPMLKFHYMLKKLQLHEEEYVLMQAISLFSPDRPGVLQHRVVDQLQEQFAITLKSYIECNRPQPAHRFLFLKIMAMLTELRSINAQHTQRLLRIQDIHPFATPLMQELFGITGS

Experiment [10] has the same target. Put plainly: Human pregnane X receptor (PXR) activation by small molecules, qHTS assay (AID 1346985). Note: nearly all actives have a fitted effect of over 40% in size. The conditions noted are these: DPX-2 HepG2 CYP3A4-luciferase, 24 h; series mostly up to 38.3 µM. In outline:
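DPX-2 cells (HepG2 co-transfected with a PXR response element and a CYP3A4-promoter luciferase construct) were seeded at 2,000 per well, rested 5 hr at 37C, then exposed to DMSO-dissolved compounds for 24 hr. Activation was read as luciferase luminescence.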

Experiment [11] addresses Cytochrome P450 1A2 (Homo sapiens) (UniProt P05177). Put plainly: Cytochrome P450 Family 1 Subfamily A Member 2 (CYP1A2) small molecule antagonists: luciferase reporter qHTS assay (AID 1671199). Note: nearly all actives have a fitted effect of over 50% in size. Note: potency is the fitted concentration of half-maximal effect. Particulars: P450-Glo CYP1A2 enzyme, luciferin luminescence, 1 h; series mostly up to 115 µM. Put shortly: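 Luminescence from luciferin formed by CYP1A2 from a proluciferin substrate, read 20 min after detection reagent. Compound was pre-incubated 10 min with enzyme-substrate, and reaction started with NADPH regeneration solution for 1 h at room temperature; furafylline control.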

For experiment [12], the target named is Nuclear receptor subfamily 1 group I member 2 (Rattus norvegicus) (UniProt Q9R1A7). Put plainly: Rat pregnane X receptor (rPXR) activation by small molecules, qHTS assay (AID 1346983). Note: nearly all actives have a fitted effect of over 20% in size. The conditions noted are these: rPXR luciferase reporter cells, One-Glo luminescence, 24 h; max activation: hits give high values. In outline:
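Cell-based rPXR luciferase reporter assay, 2,000 cells per well, rested 5hr at 37 C before compound addition in DMSO, then 24 hr at 37 C. One-Glo reagent was added and luminescence read after 30 min at room temperature.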
% is set by controls: 0 for no effect and ±100 for the full control effect.

Cytochrome P450 2D6 (Homo sapiens), sequence (P10635 whole entry, looked up): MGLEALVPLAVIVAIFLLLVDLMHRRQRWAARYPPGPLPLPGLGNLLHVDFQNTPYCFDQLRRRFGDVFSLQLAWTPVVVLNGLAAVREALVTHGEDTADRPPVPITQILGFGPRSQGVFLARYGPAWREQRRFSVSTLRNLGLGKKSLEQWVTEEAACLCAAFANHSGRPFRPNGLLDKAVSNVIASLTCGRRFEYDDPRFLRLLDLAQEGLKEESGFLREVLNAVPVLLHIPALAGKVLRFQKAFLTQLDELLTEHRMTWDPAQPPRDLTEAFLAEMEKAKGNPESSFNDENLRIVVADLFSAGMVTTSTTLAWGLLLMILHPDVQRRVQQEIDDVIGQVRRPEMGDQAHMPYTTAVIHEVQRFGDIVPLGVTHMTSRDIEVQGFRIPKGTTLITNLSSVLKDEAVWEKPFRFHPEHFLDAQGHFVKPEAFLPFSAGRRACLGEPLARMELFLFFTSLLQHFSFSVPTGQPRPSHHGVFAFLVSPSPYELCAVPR
Cytochrome P450 1A2 (Homo sapiens), sequence (P05177 whole entry, looked up): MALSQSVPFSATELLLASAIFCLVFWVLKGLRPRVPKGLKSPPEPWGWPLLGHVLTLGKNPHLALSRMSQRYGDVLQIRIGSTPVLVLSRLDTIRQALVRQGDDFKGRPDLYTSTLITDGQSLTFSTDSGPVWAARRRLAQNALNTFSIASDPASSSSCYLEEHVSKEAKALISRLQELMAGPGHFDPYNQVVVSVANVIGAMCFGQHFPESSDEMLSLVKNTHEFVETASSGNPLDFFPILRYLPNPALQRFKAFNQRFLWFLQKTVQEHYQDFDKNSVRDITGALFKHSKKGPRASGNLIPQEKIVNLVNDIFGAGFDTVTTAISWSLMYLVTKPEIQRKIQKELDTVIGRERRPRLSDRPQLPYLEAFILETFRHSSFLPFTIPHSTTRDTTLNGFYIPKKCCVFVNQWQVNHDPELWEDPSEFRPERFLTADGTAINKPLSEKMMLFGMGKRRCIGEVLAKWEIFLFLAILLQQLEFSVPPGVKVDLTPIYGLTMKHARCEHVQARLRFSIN
Cytochrome P450 3A4 (Homo sapiens), sequence (P08684 whole entry, looked up): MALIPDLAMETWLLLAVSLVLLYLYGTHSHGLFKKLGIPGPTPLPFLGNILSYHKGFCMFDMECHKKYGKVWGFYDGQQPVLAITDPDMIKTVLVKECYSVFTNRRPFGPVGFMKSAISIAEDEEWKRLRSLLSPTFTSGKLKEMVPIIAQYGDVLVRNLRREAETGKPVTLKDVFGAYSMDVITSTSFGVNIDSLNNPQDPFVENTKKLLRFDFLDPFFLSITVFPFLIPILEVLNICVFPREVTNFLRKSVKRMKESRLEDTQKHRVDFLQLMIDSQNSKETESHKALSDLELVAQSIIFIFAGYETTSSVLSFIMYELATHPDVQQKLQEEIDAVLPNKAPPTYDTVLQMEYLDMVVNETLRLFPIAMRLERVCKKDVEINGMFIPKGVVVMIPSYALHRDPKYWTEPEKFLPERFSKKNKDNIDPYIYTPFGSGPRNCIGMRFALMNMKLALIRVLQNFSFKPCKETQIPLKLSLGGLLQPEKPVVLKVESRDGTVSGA
Nuclear receptor subfamily 1 group I member 2 (Rattus norvegicus), sequence (Q9R1A7 whole entry, looked up): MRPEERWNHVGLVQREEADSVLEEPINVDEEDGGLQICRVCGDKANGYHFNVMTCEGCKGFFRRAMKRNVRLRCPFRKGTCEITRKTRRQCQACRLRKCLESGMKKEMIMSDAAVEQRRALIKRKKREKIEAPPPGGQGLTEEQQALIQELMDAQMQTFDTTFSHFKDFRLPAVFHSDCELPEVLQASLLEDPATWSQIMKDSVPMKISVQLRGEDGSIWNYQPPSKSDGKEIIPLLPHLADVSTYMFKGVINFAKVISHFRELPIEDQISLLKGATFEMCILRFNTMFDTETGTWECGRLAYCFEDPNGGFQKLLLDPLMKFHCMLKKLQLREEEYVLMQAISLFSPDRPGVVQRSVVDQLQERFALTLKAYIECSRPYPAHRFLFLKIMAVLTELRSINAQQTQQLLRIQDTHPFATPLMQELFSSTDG

Regarding `C/C=C/C(=O)OCC(C)C`, the Potency entry in experiment [1], in [2], in experiment [3], in experiment [4], in [5] and in experiment [6] was “inactive” each time. For the same compound, the Potency entry in [7] and in experiment [8] was “inactive” each time.
On to `CCc1cccc(CC)c1`, for which the Potency entry in [1], in experiment [2], in experiment [3], in experiment [4], in experiment [5] and in experiment [6] was “inactive” each time. Also, the Potency result in experiment [7] and in experiment [8] was “inactive” throughout.
For `O=C(N[C@H](CO)[C@H](O)c1ccc([N+](=O)[O-])cc1)C(Cl)Cl`, the Potency result in [1] was “inactive”.
For the compound `O=C(O)C[C@H](O)C[C@H](O)/C=C/c1c(C2CC2)nc2ccccc2c1-c1ccc(F)cc1`, the Potency was 5.8 µM (active) in [1] and 14.1 µM (active) in experiment [9]. Also, the activity change, negative = cytotoxicity in experiment [2] was -8.1% [at 19 µM]. For the same compound, the activation in experiment [3] is 12.4% [at 19 µM]. In addition, the Potency result in experiment [10] is “inactive”. Moreover, the activity change, negative = inhibition in [4] was -0.811% [at 23.6 µM]; in experiment [5], 11.6% [at 23.6 µM]; in experiment [11] it was -11.8% [at 23.6 µM]; in [7], 2.63% [at 15.8 µM]; in experiment [8], -3.86% [at 23.6 µM].
Turning to `CCNc1nc(NC(C)(C)C)nc(OC)n1`, the Potency result in experiment [1], in experiment [2], in experiment [4], in [6] and in experiment [8] was “inactive” each time. The values for the Potency in [3], in experiment [5] and in [11] were 61.1 µM (active), 35.6 µM (active) and 20 µM (active), respectively.
On to `O=C1CCCCCCCCCCCCCC1`, for which the Potency result in [1], in experiment [2], in experiment [3], in [4], in experiment [5] and in experiment [6] was “inactive” throughout. Besides, the Potency entry in [11] was “inactive”. Also, the Potency in experiment [8] was 35.6 µM (active).
As to `CO[Si](OC)(c1ccccc1)c1ccccc1`, the Potency entry in experiment [1], in experiment [2], in experiment [4], in experiment [11] and in experiment [7] was “inactive” in each case. The Potency in experiment [3] is 34.4 µM (active); in [5], 10 µM (active); in experiment [6] it was 20 µM (active).
As to `C[C@H]1O[C@@H](O[C@H]2CC[C@@]3(C)[C@H](CC[C@@H]4[C@@H]3C[C@@H](O)[C@]3(C)[C@@H](C5=CC(=O)OC5)CC[C@]43O)C2)C[C@H](O)[C@@H]1O[C@H]1C[C@H](O)[C@H](O[C@H]2C[C@H](O)[C@H](O[C@@H]3O[C@H](CO)[C@@H](O)[C@H](O)[C@H]3O)[C@@H](C)O2)[C@@H](C)O1`, the Potency result in experiment [1], in experiment [2], in experiment [3], in experiment [9], in experiment [10] and in experiment [4] was “inactive” each time. Further, the Potency result in [5], in [6] and in experiment [8] was “inactive” each time. Also, the max activation in [12] is 6.34%.

These data come from PubChem BioAssay (Tox21).
